From PubChem BioAssay (Tox21)
Results filed as inconclusive are left out. Calls of active or inactive are those of the source. Unless noted, calls come from the whole dose curve; as a rule, active = well fitted curve in the direction sought with a large enough effect in the repeat runs; inconclusive = weak or mixed curves; inactive = no such curve, though single readings can be large; an effect the other way counts as inactive or inconclusive.

How the values were obtained:
[1] = molecular target: Aryl hydrocarbon receptor (Homo sapiens) (UniProt P35869); assay: qHTS assay to identify small molecule that activate the aryl hydrocarbon receptor (AhR) signaling pathway (AID 743085);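 note: HG2L7.5c1 human HepG2 liver cells with stably integrated DRE-driven firefly reporter; series mostly up to about 70 µM; nearly all actives have a fitted effect of over 15% in size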
Aryl hydrocarbon receptor (Homo sapiens), sequence (P35869 whole entry, looked up): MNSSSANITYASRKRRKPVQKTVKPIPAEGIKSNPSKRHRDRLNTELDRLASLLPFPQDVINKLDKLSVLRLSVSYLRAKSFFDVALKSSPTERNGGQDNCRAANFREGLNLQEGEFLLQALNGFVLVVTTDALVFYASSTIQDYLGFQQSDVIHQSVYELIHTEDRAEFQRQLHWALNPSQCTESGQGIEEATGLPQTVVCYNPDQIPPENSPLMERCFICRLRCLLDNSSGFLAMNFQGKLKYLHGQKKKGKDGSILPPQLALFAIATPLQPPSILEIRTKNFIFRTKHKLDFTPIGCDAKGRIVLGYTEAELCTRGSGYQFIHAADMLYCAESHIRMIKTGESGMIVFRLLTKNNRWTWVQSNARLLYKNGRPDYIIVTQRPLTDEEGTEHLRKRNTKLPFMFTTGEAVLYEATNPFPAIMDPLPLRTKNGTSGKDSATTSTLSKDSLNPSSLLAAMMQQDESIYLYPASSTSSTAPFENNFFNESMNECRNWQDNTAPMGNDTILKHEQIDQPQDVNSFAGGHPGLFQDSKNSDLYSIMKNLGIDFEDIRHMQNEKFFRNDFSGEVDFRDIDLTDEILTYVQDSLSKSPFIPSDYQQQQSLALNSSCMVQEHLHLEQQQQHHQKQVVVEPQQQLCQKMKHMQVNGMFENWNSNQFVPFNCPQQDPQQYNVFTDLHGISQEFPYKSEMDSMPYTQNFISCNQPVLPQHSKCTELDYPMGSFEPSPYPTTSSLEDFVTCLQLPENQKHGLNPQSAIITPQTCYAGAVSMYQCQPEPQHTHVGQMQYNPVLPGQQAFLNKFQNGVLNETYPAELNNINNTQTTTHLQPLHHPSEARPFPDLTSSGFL
In short: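 Stably transfected human liver carcinoma cells (HG2L7.5c1; 20 DRE-firefly luciferase) were incubated 5 h, dosed, and kept 24 h at 37C. Agonism was scored from increased luciferase luminescence.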

[2] = qHTS assay to identify small molecule that activate the aryl hydrocarbon receptor (AhR) signaling pathway - cell viability counter screen (AID 743086);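 note: HepG2 liver cells carrying the AhR DRE luciferase reporter; series mostly up to about 70 µM; nearly all actives have a fitted effect of over 45% in size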
In short: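 HepG2-AhR-luc (HG2L7.5c1) cells, 4000/well, were preincubated 5 h at 37C, exposed to compound in qHTS format for 24 hr at 37C, then given CellTiter-Fluor for 30 min; viability was read as fluorescence in the reporter wells.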

[3] = molecular target: Peroxisome proliferator-activated receptor gamma (Homo sapiens) (UniProt P37231); assay: qHTS assay to identify small molecule agonists of the peroxisome proliferator-activated receptor gamma (PPARg) signaling pathway (AID 743094; active = well fitted activation curve with a large enough effect in the signal ratio in the repeat runs, not every such curve was filed as active; the % refers to the signal ratio)
Peroxisome proliferator-activated receptor gamma (Homo sapiens), sequence (P37231 whole entry, looked up): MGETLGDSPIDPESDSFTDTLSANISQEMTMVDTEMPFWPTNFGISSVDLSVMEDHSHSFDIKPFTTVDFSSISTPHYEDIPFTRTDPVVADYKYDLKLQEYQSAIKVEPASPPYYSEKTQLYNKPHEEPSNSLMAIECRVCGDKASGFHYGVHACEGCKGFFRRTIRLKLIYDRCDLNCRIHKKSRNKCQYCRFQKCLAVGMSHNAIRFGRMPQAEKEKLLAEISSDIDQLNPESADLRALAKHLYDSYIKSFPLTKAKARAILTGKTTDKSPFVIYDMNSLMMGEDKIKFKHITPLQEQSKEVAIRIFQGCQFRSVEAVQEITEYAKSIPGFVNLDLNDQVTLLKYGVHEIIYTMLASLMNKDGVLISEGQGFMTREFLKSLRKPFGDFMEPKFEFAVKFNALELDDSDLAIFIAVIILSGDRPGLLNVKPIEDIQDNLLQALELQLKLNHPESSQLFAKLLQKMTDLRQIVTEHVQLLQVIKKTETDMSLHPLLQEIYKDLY
In short: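 Following 5 h plating at 37C, PPARg-bla HEK293H cells receive compound or DMSO for 17 h; fluorescence intensity is recorded after LiveBLAzer B/G loading for 1 h at room temperature.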

[4] = qHTS assay to identify small molecule antagonists of the peroxisome proliferator-activated receptor gamma (PPARg) signaling pathway - cell viability counter screen (AID 743194); note: nearly all actives have a fitted effect of over 55% in size
In short: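 PPARg-UAS-bla HEK293H cells were plated, rested 5 h at 37 C, then treated with compounds plus rosiglitazone (50 nM final) for 17 h at 37 C; viability was then read by CellTiter-Glo luminescence after 30 min at room temperature.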

[5] = qHTS assay for small molecule agonists of the antioxidant response element (ARE) signaling pathway (AID 743202; active = well fitted activation curve with a large enough effect in the signal ratio in the repeat runs, not every such curve was filed as active; the % refers to the signal ratio)
In short: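 Read-out: LiveBLAzer B/G FRET substrate fluorescence after 2 h at room temperature, following 16 h compound treatment at 37 C of HepG2 cells carrying an ARE-driven beta-lactamase reporter.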

[6] = qHTS assay for small molecule agonists of the antioxidant response element (ARE) signaling pathway - cell viability counter screen (AID 743203; calls by dose curve; note: nearly all actives have a fitted effect of over 55% in size)
In short: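 Compounds in DMSO were pinned onto ARE-bla HepG2 cells plated 5 hrs earlier at 2,000 cells/well. Sixteen hours later at 37C/5% CO2, CellTiter-Glo was added and luminescence measured after 30 min at room temperature.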

[7] = qHTS assay for small molecule activators of the heat shock response signaling pathway - cell viability counter screen (AID 743209); note: nearly all actives have a fitted effect of over 50% in size
In short: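 Counter screen for cytotoxicity in HeLa HSE-bla reporter cells. Treatment was 5 h at 37 C; viability was detected by luminescent ATP assay (CellTiter-Glo) in the same wells as the beta-lactamase read.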

[8] = qHTS assay for small molecule activators of the heat shock response signaling pathway (AID 743210; active = well fitted activation curve with a large enough effect in the signal ratio in the repeat runs, with a control signal flat, not every such curve was filed as active; the % refers to the signal ratio; note: series mostly up to about 63 µM)
In short: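 HSE-bla HeLa cells (beta-lactamase reporter under heat shock response elements) were exposed to compounds for 5 h at 37 C, then loaded with LiveBLAzer B/G FRET substrate for 2.5 h at room temperature before fluorescence reading.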

[9] = qHTS assay to identify small molecule agonists of the peroxisome proliferator-activated receptor delta (PPARd) signaling pathway - cell viability counter screen (AID 743211); note: nearly all actives have a fitted effect of over 55% in size
In short: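 In the same wells used for beta-lactamase reporter measurement, cytotoxicity is scored by CellTiter-Glo. HEK293H PPARd-bla cells receive compound for 17 h at 37C following a 5 h settling period.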

[10] = qHTS assay to identify small molecule antagonists of the peroxisome proliferator-activated receptor delta (PPARd) signaling pathway - cell viability counter screen (AID 743213); note: nearly all actives have a fitted effect of over 50% in size
In short: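 HEK293H cells with the PPARd UAS-bla reporter, co-treated 17 h at 37 C with compounds and L165041 (300 nM final), were lysed with CellTiter-Glo. Luminescence indicated viable cell content.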

[11] = qHTS assay to identify small molecule agonists of the farnesoid-X-receptor (FXR) signaling pathway - cell viability counter screen (AID 743218); note: nearly all actives have a fitted effect of over 45% in size
In short: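 After 16 h at 37 C with test compounds, FXR-bla HEK 293T cells were given LiveBLAzer B/G substrate for 2 h at RT and then CellTiter-Glo; luminescence was taken after 30 min.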

[12] = qHTS assay to identify small molecule antagonists of the farnesoid-X-receptor (FXR) signaling pathway - cell viability counter screen (AID 743221; active = well fitted cell-killing curve with a large enough effect in the repeat runs, not every such curve was filed as active; note: nearly all actives have a fitted effect of over 50% in size)
In short: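 Here viability was scored by luminescence after CellTiter-Glo addition to wells already read for beta-lactamase. Prior treatment: compound plus CDCA (50 uM final), 16 h, 37 C, HEK 293T FXR-bla cells.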

[13] = molecular target: Vitamin D3 receptor (Homo sapiens) (UniProt P11473); assay: qHTS assay to identify small molecule agonists of the vitamin D receptor (VDR) signaling pathway (AID 743222; calls by dose curve)
Vitamin D3 receptor (Homo sapiens), sequence (P11473 whole entry, looked up): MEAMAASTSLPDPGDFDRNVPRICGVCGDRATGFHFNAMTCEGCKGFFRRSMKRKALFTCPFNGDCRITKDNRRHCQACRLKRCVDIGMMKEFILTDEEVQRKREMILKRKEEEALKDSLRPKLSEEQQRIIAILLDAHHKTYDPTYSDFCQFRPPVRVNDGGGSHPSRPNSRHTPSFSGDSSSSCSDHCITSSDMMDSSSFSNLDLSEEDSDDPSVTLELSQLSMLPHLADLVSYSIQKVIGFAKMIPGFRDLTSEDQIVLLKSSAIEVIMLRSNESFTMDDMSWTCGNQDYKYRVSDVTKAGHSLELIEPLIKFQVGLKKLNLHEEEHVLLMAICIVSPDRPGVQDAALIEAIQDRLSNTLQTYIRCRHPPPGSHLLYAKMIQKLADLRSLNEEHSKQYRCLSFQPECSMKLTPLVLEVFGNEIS
In short: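 VDR-bla cells were seeded, left 4 h, treated with compounds in DMSO for 16 h, incubated 2 h at RT with B/G FRET substrate, and read for fluorescence.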

[14] = qHTS assay to identify small molecule agonists of the vitamin D receptor (VDR) signaling pathway - cell viability counter screen (AID 743224); note: series mostly up to about 63 µM; nearly all actives have a fitted effect of over 50% in size
In short: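 Here cell health was gauged by luminescent ATP detection (CellTiter-Glo, 30 min RT) in VDR-bla cells that had been incubated with test compounds for 16 h at 37C and 5% CO2.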

[15] = molecular target: Peroxisome proliferator-activated receptor gamma (Homo sapiens) (UniProt P37231); assay: qHTS assay to identify small molecule antagonists of the peroxisome proliferator-activated receptor gamma (PPARg) signaling pathway (AID 743191; calls by dose curve; note: series mostly up to about 63 µM; nearly all actives have a fitted effect of over 30% in size)
In short: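 GeneBLAzer PPARg UAS-bla HEK293H cells carrying a UAS-driven beta-lactamase reporter were plated at 3000 cells/well, preincubated 5 h at 37C, then given compound for 17 h at 37C; LiveBLAzer B/G FRET substrate was read after 1 h at room temperature.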

[16] = molecular target: Bile acid receptor (Homo sapiens) (UniProt Q96RI1); assay: qHTS assay to identify small molecule antagonists of the farnesoid-X-receptor (FXR) signaling pathway (AID 743217; active = well fitted inhibition curve with a large enough effect in the signal ratio in the repeat runs, not every such curve was filed as active; the % refers to the signal ratio)
Bile acid receptor (Homo sapiens), sequence (Q96RI1 whole entry, looked up): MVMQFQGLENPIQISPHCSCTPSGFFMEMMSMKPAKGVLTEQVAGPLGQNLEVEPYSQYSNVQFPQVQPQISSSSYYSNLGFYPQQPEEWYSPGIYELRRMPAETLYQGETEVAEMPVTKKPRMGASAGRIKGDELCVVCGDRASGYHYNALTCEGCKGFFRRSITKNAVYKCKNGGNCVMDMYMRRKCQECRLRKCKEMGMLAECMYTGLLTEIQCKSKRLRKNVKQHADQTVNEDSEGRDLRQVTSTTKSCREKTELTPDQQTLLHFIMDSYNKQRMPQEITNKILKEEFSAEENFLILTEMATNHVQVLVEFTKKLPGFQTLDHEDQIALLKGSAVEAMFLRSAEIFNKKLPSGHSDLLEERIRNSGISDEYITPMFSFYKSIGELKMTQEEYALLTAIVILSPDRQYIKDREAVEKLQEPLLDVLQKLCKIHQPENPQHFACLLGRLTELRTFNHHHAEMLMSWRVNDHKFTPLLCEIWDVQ
In short: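 In this cell-based antagonist screen, inhibition of CDCA-driven (50 uM final) UAS-beta-lactamase expression in HEK 293T cells was measured by FRET fluorescence following 16 h compound exposure at 37 °C.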

[17] = molecular target: Bile acid receptor (Homo sapiens) (UniProt Q96RI1); assay: qHTS assay to identify small molecule agonists of the farnesoid-X-receptor (FXR) signaling pathway (AID 743220; active = well fitted activation curve with a large enough effect in the signal ratio in the repeat runs, not every such curve was filed as active; the % refers to the signal ratio)
In short: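 Beta-lactamase reporter under UAS control in GeneBLAzer FXR HEK 293T cells (5000/well) measured with LiveBLAzer FRET substrate after 2 h at room temperature. Compound exposure lasted 16 h at 37C.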

[18] = molecular target: Vitamin D3 receptor (Homo sapiens) (UniProt P11473); assay: qHTS assay to identify small molecule antagonists of the vitamin D receptor (VDR) signaling pathway (AID 743223; active = well fitted inhibition curve with a large enough effect in the signal ratio in the repeat runs, not every such curve was filed as active; the % refers to the signal ratio)
In short: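 Inhibition of agonist-driven VDR signalling is scored in VDR-bla cells: 3 nM final 1alpha,25-dihydroxyvitamin D3 plus compound, 16 h at 37C, then beta-lactamase detection by FRET substrate fluorescence after 2 h.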

[19] = molecular target: Peroxisome proliferator-activated receptor delta (Homo sapiens) (UniProt Q03181); assay: qHTS assay to identify small molecule agonists of the peroxisome proliferator-activated receptor delta (PPARd) signaling pathway (AID 743212; calls by dose curve)
Peroxisome proliferator-activated receptor delta (Homo sapiens), sequence (Q03181 whole entry, looked up): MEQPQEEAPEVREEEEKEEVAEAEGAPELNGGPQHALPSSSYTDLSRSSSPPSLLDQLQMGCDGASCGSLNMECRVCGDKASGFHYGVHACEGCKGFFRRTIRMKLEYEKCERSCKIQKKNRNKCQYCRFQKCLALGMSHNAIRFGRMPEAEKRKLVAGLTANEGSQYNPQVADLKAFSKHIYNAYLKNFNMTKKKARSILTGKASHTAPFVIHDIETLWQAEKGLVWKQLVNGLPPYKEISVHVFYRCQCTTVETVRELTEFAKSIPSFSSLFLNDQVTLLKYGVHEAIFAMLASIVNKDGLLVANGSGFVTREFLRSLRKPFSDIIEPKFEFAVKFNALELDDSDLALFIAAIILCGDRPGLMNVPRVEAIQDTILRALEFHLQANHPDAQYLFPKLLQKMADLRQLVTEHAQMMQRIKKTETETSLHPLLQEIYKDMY
In short: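 GeneBLAzer PPARd UAS-bla HEK293H cells (beta-lactamase reporter under UAS control), plated and rested 5 h at 37 C, then exposed to compounds in DMSO at 37 C; LiveBLAzer B/G FRET substrate added, 2 h room temperature, fluorescence read.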

[20] = molecular target: Peroxisome proliferator-activated receptor delta (Homo sapiens) (UniProt Q03181); assay: qHTS assay to identify small molecule antagonists of the peroxisome proliferator-activated receptor delta (PPARd) signaling pathway (AID 743215; active = well fitted inhibition curve with a large enough effect in the signal ratio in the repeat runs, not every such curve was filed as active; the % refers to the signal ratio;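 note: cells stimulated with agonist L165041 at 300 nM final during compound exposure; series mostly up to about 62 µM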)
In short: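 With L165041 present at 300 nM final, compounds were incubated 17 h at 37 C on PPARd UAS-bla HEK293H cells. A FRET-based beta-lactamase substrate was then applied for 2 h at room temperature and fluorescence intensity recorded.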

Measured: Potency

c1ccncc1
inactive: [1] | [2] | [3] | [4] | [5] | [6] | [7] | [8] | [9] | [10] | [11] | [12] | [13] | [14]

CCCCNS(=O)(=O)c1ccccc1
inactive: [1] | [2] | [3] | [15] | [4] | [5] | [6] | [7] | [8] | [9] | [10] | [16] | [17] | [12] | [13] | [14]

CC(C)OB(OC(C)C)OC(C)C
inactive: [1] | [2] | [3] | [15] | [4] | [5] | [6] | [7] | [8] | [9] | [10] | [16] | [17] | [12] | [18] | [14]

CCC(C)(O)CCCC(C)C (centres undefined)
inactive: [1] | [2] | [3] | [15] | [4] | [5] | [6] | [7] | [8] | [9] | [19] | [10] | [20] | [16] | [17] | [12] | [14]

CC(=O)C1(C)CC2=C(CCCC2(C)C)CC1C (centres undefined)
inactive: [1] | [2] | [3] | [15] | [4] | [6] | [7] | [8] | [9] | [19] | [10] | [20] | [11] | [12] | [13] | [18] | [14]

CCCC(=O)O
inactive: [1] | [2] | [3] | [4] | [6] | [7] | [8] | [9] | [19] | [10] | [20] | [11] | [12] | [13] | [18] | [14]

CCOCCOCCO
inactive: [1] | [2] | [3] | [15] | [4] | [5] | [6] | [7] | [8] | [9] | [19] | [10] | [20] | [12] | [14]

CC(C)=CCCC(C)CCO (centres undefined)
inactive: [1] | [2] | [3] | [4] | [5] | [6] | [7] | [8] | [9] | [19] | [10] | [12] | [14]
